Results reported in PubChem BioAssay AID743445 (Broad Institute, 2014).
Hit rate of the full screen: of about 310,000 compounds, about 1,700 (0.55%) were called active. The sample holds actives, similar compounds and a random draw of the others, so the mix is not that of the screen. Values without a mark were called inactive. No stated cut-off is given here; in the data, active means inhibition above about 50%; inactive means the rest.

These compounds were tested against Histone-lysine N-methyltransferase NSD2 (Homo sapiens) (UniProt O96028) (assay: NSD2 histone methyltransferase inhibitors, primary screen, biochemical, AlphaScreen, single concentration, set 2 (AID 743445)). Settings: NSD2 peptide methylation, 120 min, at 12.5 µM, hits give high values.
Sequence of Histone-lysine N-methyltransferase NSD2 (Homo sapiens) (O96028 whole entry, looked up): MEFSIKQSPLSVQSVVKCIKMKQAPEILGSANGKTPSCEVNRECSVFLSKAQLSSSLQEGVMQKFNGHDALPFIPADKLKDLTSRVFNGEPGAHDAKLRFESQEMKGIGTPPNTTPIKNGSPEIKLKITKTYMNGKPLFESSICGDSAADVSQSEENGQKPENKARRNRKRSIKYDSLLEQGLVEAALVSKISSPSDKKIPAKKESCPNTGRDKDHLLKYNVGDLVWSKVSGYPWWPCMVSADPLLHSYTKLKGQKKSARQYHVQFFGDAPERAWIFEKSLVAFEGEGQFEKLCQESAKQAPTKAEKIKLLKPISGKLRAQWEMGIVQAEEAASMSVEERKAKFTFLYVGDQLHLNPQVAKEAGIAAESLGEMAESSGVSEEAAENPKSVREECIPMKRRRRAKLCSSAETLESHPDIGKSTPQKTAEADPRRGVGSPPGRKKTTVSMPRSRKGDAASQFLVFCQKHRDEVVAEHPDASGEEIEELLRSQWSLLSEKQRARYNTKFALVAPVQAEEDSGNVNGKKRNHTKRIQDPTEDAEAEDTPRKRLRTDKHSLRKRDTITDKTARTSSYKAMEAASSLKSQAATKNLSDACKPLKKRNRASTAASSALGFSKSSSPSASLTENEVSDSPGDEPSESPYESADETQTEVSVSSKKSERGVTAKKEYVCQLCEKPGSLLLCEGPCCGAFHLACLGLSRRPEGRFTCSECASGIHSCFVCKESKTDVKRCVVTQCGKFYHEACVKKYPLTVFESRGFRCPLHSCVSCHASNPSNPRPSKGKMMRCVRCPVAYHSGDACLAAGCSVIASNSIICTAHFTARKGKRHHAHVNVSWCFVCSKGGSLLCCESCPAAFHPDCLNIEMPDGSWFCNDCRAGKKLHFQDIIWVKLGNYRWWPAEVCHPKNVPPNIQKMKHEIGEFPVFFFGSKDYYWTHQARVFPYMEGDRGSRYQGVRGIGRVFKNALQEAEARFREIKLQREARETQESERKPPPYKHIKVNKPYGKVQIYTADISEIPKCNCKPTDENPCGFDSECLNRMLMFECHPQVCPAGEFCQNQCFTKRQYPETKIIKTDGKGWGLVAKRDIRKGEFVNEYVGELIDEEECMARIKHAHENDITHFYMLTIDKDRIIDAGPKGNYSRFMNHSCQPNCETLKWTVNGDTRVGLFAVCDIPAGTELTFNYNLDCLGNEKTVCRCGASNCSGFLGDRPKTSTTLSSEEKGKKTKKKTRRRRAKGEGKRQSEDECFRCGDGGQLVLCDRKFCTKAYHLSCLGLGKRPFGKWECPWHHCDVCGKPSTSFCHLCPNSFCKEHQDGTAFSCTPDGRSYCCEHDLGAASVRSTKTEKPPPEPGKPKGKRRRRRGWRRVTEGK

First: O=C(NS(=O)(=O)c1cccs1)[C@H]1O[C@@H](n2ccc(=O)[nH]c2=O)[C@H](O)[C@@H]1O
Second: COc1cccc(-c2cc(CNC(=O)[C@@H](Cc3ccccc3)NC(=O)[C@H]3O[C@@H](n4cnc(C(N)=O)n4)[C@H](O)[C@@H]3O)no2)c1
The inhibition of the first is higher: 0.413% for the first, -0.483% for the second.

Compared with CC(=O)N1CCCN(C2=Nc3ccccc3Sc3ccccc32)CC1, O=C(Nc1ccccc1)N1CCN(Cc2nc3ccccc3c(=O)[nH]2)CC1 is lower in inhibition: 0.906% for the first, -3.56% for the second.

Compared with O=C(Nc1ccc(N2CCOCC2)cc1)C1=COCCO1, O=C(NN=Cc1ccc(N2CCOCC2)cc1)c1cc2ccccc2cc1O is higher in inhibition: -0.182% for the first, -0.134% for the second.

Compared with COc1ccc(-n2c(SCC(=O)Nc3ccccc3-c3ccccc3)nnc2-c2cccnc2)cc1, Cc1ccc(-n2c(SCC(=O)Nc3cccc4ccccc34)nnc2-c2ccco2)cc1 is lower in inhibition: 3.15% for the first, -0.2% for the second.

Going from COC(=O)c1cc(S(=O)(=O)N2CCN(c3ccccc3C)CC2)cn1C to COc1ccc([C@H]2OC(=O)C[C@H]2C(=O)N2CCN(c3ccccc3F)CC2)cc1OC, the inhibition falls from 7.47% to -1.64%.

First: COc1ccc(-n2c(COc3ccc(C)cc3)nnc2SCC(=O)Nc2ccc(Oc3ccccc3)cc2)cc1
Second: COc1ccc(-n2c(COc3ccccc3)nnc2SCC(=O)Nc2ccc3c(c2)OCO3)cc1
The inhibition of the first is higher: 0.031% for the first, -0.703% for the second.

First: CC(C)CSc1nnc(-c2cccnc2)n1Cc1ccccc1
Second: Cc1ccc(-c2nnc(SCC(=O)Nc3ccc(Oc4ccccc4)cc3)n2Cc2ccco2)cc1
The inhibition of the first is lower: -2.26% for the first, 0.417% for the second.

Going from COC(=O)c1ccc(CSc2nnc(N)s2)o1 to CCOc1ccccc1Nc1nnc(SCC(=O)Nc2cc(C)on2)s1, the inhibition falls from -2.67% to -5.24%.

Compared with Cc1ccc(NC(=O)C(C)Sc2nc(C)cs2)cc1 (stereo not drawn), Cc1ccc(-n2c(SCC(=O)Nc3ccc(S(=O)(=O)Nc4nccs4)cc3)nnc2-c2ccncc2)cc1 is higher in inhibition: -1.63% for the first, 6.51% for the second.

First: O=C(NCc1ccco1)C1CCCN(S(=O)(=O)c2ccc(Cl)s2)C1 (stereo not drawn)
Second: O=C(NCc1cccs1)C1CCCN(S(=O)(=O)c2ccc([N+](=O)[O-])cc2)C1 (stereo not drawn)
The inhibition of the first is higher: 1.68% for the first, -2.05% for the second.

Going from O=C(Cc1ccccc1)NC(=S)Nc1ccc(N2CCCCC2)cc1 to CC(=O)Nc1ccc(S(=O)(=O)Nc2ccc(N3CCCCC3)cc2)cc1, the inhibition rises from 0.281% to 11.4%.

First: O=C(CN1CCCc2ccccc21)NCc1ccc(F)cc1
Second: COc1cccc(N2CCN(CC(=O)N(C)Cc3ccc(F)cc3)CC2)c1
The inhibition of the first is lower: 0.199% for the first, 2.97% for the second.

First: Cc1ccc(NC(=O)Cc2cccc(F)c2)c(S(=O)(=O)N2CCOCC2)c1
Second: Cc1cc(=O)[nH]c(SCC(=O)Nc2ccc(F)cc2F)n1
The inhibition of the first is higher: -1.61% for the first, -12.4% for the second.

Going from O=C(Nc1ccc(C(=O)O)c(O)c1)c1ccccc1 to O=C(NC1=CC(=O)c2ccccc2C1=O)c1ccccc1, the inhibition rises from -0.136% to 40.2%.

First: O=C(O)c1ccccc1/C=N/Nc1ccc(S(=O)(=O)Nc2ccc(Cl)cc2)cc1[N+](=O)[O-]
Second: O=C(NNS(=O)(=O)Cc1ccccc1)c1ccc([N+](=O)[O-])cc1
The inhibition of the first is higher: 14.9% for the first, -3.19% for the second.

Compared with O=C(CSc1nnc(COc2ccccc2)n1-c1ccc(Cl)cc1)Nc1ccc2c(c1)OCO2, Cc1ccc(-n2c(COc3ccccc3)nnc2SCC(=O)Nc2ccc3c(c2)OCCO3)cc1 is higher in inhibition: -1.07% for the first, 5.45% for the second.

Compared with O=C(N/N=C/c1cccnc1)c1cc2ccccc2cc1O, CC(=O)Nc1cccc(-c2cc3nc(NCc4cccnc4)n(C)c(=O)c3s2)c1 is lower in inhibition: 4.16% for the first, -4.37% for the second.

Compared with Clc1ccc(-n2c(COc3ccccc3)nnc2SCc2nc3ccccc3[nH]2)cc1, O=C(CSc1nc2sc3c(c2c(=O)n1-c1ccccc1)CCCC3)NN=Cc1ccc(OCc2ccccc2)cc1 is higher in inhibition: 1.86% for the first, 6.16% for the second.

Compared with CN(C)S(=O)(=O)c1cccc(C(=O)N/N=C\c2ccco2)c1, COc1cccc2cc(/C(C)=N/NC(=O)c3ccco3)oc12 is lower in inhibition: 3.26% for the first, -1.2% for the second.

First: Cc1ccccc1S(=O)(=O)NC(=O)C1(C)CCN1C(=O)C1(c2ccccc2)CCCC1 (stereo not drawn)
Second: CC(C)NC(=O)C1(C)CCCCCN1C(=O)c1ccc(-c2ccccc2)cc1 (stereo not drawn)
The inhibition of the first is higher: -0.963% for the first, -1.44% for the second.

First: C/C(=N\O)C1(C)N(O)C(C)(C)C(c2ccc(Br)cc2)=[N+]1[O-] (stereo not drawn)
Second: CCC1(C)N(O)C(C)(C)C(c2ccc(OC)cc2)=[N+]1[O-] (stereo not drawn)
The inhibition of the first is higher: -1.39% for the first, -2.21% for the second.

First: COc1ccc(/C=N/Nc2cc(N3CCOCC3)nc(C)n2)c(OC)c1
Second: CN(C)c1ccc(/C=N/Nc2cc(N3CCOCC3)nc(N3CCOCC3)n2)cc1
The inhibition of the first is higher: 7.29% for the first, 4.94% for the second.

Compared with Nn1c(SCC(=O)N2c3ccccc3Sc3ccccc32)nnc1-c1n[nH]c2c1CCC2, Nn1c(SCC(=O)Nc2ccc(S(N)(=O)=O)cc2)nnc1-c1n[nH]c2c1CCC2 is lower in inhibition: 14.3% for the first, -3.92% for the second.

Going from COC(=O)CNC(=O)c1ccccc1[N+](=O)[O-] to COC(=O)c1ccccc1-n1cc(COC(=O)NCCc2ccccc2)nn1, the inhibition falls from 0.597% to -1.58%.

Going from Cc1ccccc1NC(=O)Cn1nnc(-c2ccccc2F)n1 to Nn1c(SCC(=O)Nc2cccc3ccccc23)nnc1-c1cc(-c2ccc(F)cc2)n[nH]1, the inhibition rises from -1.41% to 8.09%.

Going from O=C(NCc1ccccc1)[C@@H]1CCCN1C(=O)[C@@H](NS(=O)(=O)c1ccc(F)cc1F)C1CCCCC1 to O=C(Nc1cc(F)cc(F)c1)OC1CCC12CCC(c1ccccc1)CC2 (stereo not drawn), the inhibition falls from -1.37% to -4.2%.

Compared with CCOC(=O)C1(Cc2ccccc2)CCN(Cc2cn(C(C)=O)c3ccccc23)CC1, O=C(CN1CCC(O)(c2ccccc2)CC1)Nc1ccc2c(c1)OCCO2 is lower in inhibition: 3.51% for the first, -3.29% for the second.

Compared with CCOC(=O)CCCNC(=O)COC(=O)/C=C/c1ccc2c(c1)OCO2, CCOc1ccc(/C=C/C(=O)OCC(=O)c2ccccc2OC)cc1OC is higher in inhibition: -2.71% for the first, -0.606% for the second.

Going from COc1ccc(-n2c(SCC(=O)NC3CCCC3)nnc2-c2ccncc2)cc1 to C=CCn1c(SCC(N)=O)nnc1-c1ccccc1OC, the inhibition falls from 7.3% to -2.46%.

First: O=C(Cn1c(=O)sc2ccccc21)Nc1ccc2c(c1)OCCO2
Second: Cc1ccccc1-n1nc(C)c2cc(C(=O)NC3CC3)sc21
The inhibition of the first is higher: 6.04% for the first, 0.032% for the second.

Going from O=C1Nc2ccccc2OC1CC(=O)N1CCCCCCC1 (stereo not drawn) to O=C(CSc1nc2c(c(=O)[nH]1)CCCC2)N1CCCCC1, the inhibition falls from 4.5% to -1.56%.

Going from CCOc1ccc(Cl)cc1-c1cc(C(=O)NCc2cccs2)[nH]n1 to CC(C)Nc1nc(NCCOc2ccccc2Cl)c2sccc2n1, the inhibition rises from 0.509% to 2.58%.

First: CCOc1ccc(N(CC(=O)Nc2c(C)n(C)n(-c3ccccc3)c2=O)S(=O)(=O)c2ccc(Cl)s2)cc1
Second: CCOc1ccc(Oc2c(Cl)cnn(-c3ccc(C)cc3)c2=O)cc1
The inhibition of the first is higher: 0.729% for the first, -2.84% for the second.

Compared with COC(=O)c1c(-c2cccs2)csc1NC(=O)CSc1ncnc2sc(C)c(C)c12, Cc1sc2ncnc(SCC(=O)NC3CCS(=O)(=O)C3)c2c1C (stereo not drawn) is higher in inhibition: -3.04% for the first, -1.67% for the second.

First: Cc1cc(C)cc(C(=O)NCCN2CCOCC2)c1
Second: CC(=O)c1c(C)[nH]c(C(=O)NCCCN2CCCC2)c1C
The inhibition of the first is lower: 4.87% for the first, 7.16% for the second.

Going from O=C(CCCCCN1C(=O)C2C3C=CC(C3)C2C1=O)Nc1ccccc1 (stereo not drawn) to O=C(CSc1nnnn1-c1ccccc1)NCc1ccco1, the inhibition rises from -10.2% to -2.53%.

Compared with O=C(NCc1ccco1)c1nc2ncccn2n1, C/C(CC(=O)NC(C)(C)C)=N\NC(=O)c1ccco1 is higher in inhibition: -4.87% for the first, -3.83% for the second.

First: COC(=O)C1=C(C)N(Cc2cccc(C(F)(F)F)c2)C(=NCc2ccccc2)NC1c1ccccc1C(F)(F)F (stereo not drawn)
Second: COc1ccccc1-c1cc(NC(C)=O)c2ncc(-c3ccc(F)cc3)n2c1
The inhibition of the first is lower: -2.64% for the first, -0.432% for the second.

First: COc1cc(/C=C/C(=O)n2cnc3ccccc32)cc(OC)c1OC
Second: Cc1nn(-c2ccccc2)c(Cl)c1/C=C/C(=O)c1ccc(O)cc1
The inhibition of the first is higher: 0.939% for the first, -0.695% for the second.

Compared with COc1ccc(S(=O)(=O)NC(C)C)cc1C(=O)NC1CCCCC1, COc1ccccc1N(C)S(=O)(=O)c1ccc(C(=O)N2CCC(C(N)=O)CC2)cc1 is lower in inhibition: 0.027% for the first, -2.68% for the second.

Compound O=C(NCCC1=CCCCC1)C1CCN(S(=O)(=O)c2ccc(Cl)s2)CC1 has an inhibition of -2.83%.

For COC(=O)CCCCC1=CCC2C(=O)C=C(O)C2C1 (stereo not drawn), the inhibition was 62.2% (active).
In the case of CCOc1ccccc1Nc1nnc(SCc2ccc(C(=O)OC)o2)s1, the inhibition is reported as 103% (active).
O=C1C=CC(=O)N1c1ccc(N2CCCCC2)cc1 was tested, and the inhibition was 51.2% (active).
O=C(O)c1ccccc1N=N/C(=N/Nc1cc(S(=O)(=O)O)ccc1O)c1ccccc1 was tested, and the inhibition was 70.7% (active).
With Cc1ccc(/C=N/NC(=O)c2cc3ccccc3cc2O)o1 the inhibition was 50% (active).
In the case of CCC1=[N+]([O-])C(C)(/C(C)=N\O)N(O)C1(C)C (stereo not drawn), the inhibition is reported as 96.5% (active).
C(=N/Nc1cc(N2CCOCC2)nc(N2CCOCC2)n1)/c1ccccc1 was tested, and the inhibition was 50.1% (active).
With O=C(CNC(=O)c1ccccc1)Oc1ccc([N+](=O)[O-])cc1 the inhibition was 53.4% (active).
With CC(=O)N(C1=C(Cl)C(=O)c2ccccc2C1=O)c1ccc(C(=O)O)cc1 the inhibition was 142% (active).
With CCOc1cc(/C=C/C(=O)OCC(=O)NCCN2C(=O)CSC2=O)ccc1OCC(C)C the inhibition was 128% (active).
O=C(Cn1cc(C(F)(F)F)ccc1=O)Nc1ccc2c(c1)OCCO2 was tested, and the inhibition was 58% (active).
For Cc1sc2ncnc(SCC(=O)Nc3ccc(CN4CCCC4)cc3)c2c1C, the inhibition was 56.5% (active).
For CCOC(=O)c1c(C)[nH]c(C(=O)NCCN2CCOCC2)c1C, the inhibition was 74.8% (active).
O=C(NCc1ccco1)c1nc(-c2ccccc2)n(-c2ccccc2)n1 was tested, and the inhibition was 59.6% (active).
C/C(=N/NC(=O)CCc1ccccc1)c1ccco1 was tested, and the inhibition was 51.2% (active).
For Cc1ccccc1-n1nc(C)c2c1N=C1C(Cl)=CC(Cl)=CN1C2c1ccc(C(=O)O)cc1 (stereo not drawn), the inhibition was 51.3% (active).
With COc1ccccc1N(C)S(=O)(=O)c1ccc(C(=O)NC2CCCCCC2)cc1 the inhibition was 50.3% (active).
